GALC G270D up: galactocerebrosidase G270D activity enhancement, cell-based | P54803 | 145M-Twi-hGALC-G270D cells, HMU-beta-Gal fluorescence, 48 h | Potency, µM (doses to about 57.5 µM), actives largely listed as activators | 45,000 compounds, 0.1% hits | AID 1159614; further: nearly all actives have a fitted effect of over 65% in size
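qHTS, 1536-well; 145M-Twi-hGALC-G270D cells (WT line also made) in DMEM/F12 + 10% FBS; compound incubation on live cells; HMU-β-gal 0.1 mM final, pH 5.2, NaTC; carbonate stop; fluorescence increase = enhanced residual activity.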
NTMT1 inh: NTMT1 methyltransferase inhibition | Q9BV86 | NTMT1 MTase-Glo SAH luminescence, purified enzyme | Potency, µM (highest dose often 114 µM), usual class: inhibitors | 59,000 compounds, 2.5% hits | AID 1645870; further: nearly all actives have a fitted effect of over 65% in size
Target sequence (Q9BV86 whole entry, looked up): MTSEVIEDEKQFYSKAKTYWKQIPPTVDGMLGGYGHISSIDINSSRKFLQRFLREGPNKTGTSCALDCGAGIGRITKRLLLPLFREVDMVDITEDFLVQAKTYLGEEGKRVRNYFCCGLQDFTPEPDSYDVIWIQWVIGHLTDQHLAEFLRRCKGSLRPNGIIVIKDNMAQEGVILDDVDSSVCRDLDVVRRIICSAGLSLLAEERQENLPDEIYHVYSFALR
HTT promoter inh: HTT promoter inhibition; Potency, µM (highest dose often 57.5 µM), hits mostly inhibitors; HEK293 HTT promoter firefly luciferase reporter, 24 h; AID 1508623; 48,000 compounds, 0.93% hits; further: nearly all actives have a fitted effect of over 50% in size
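Luminescence was read after Dual-Glo reagent and a 10 min room-temperature incubation. Values were normalized to vehicle (0% activity) and zero RLU (-100% activity). Reporter HEK293 cells had been exposed to compounds (up to 57.5 uM final) for 24 h.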
FH mod: Identification of activators of human fumarate hydratase by quantitative high-throughput screening; Fumarate hydratase, mitochondrial (Homo sapiens), P07954; FH coupled MDH/diaphorase resazurin fluorescence, 15 min; Potency, µM (titrated, usually from 79.9 µM), usual class: inhibitors; 54,000 compounds, 0.22% hits; AID 1347055, 2019; further: the screen sought activators but most active calls are inhibition curves; nearly all actives have a fitted effect of over 45% in size
Target sequence (P07954 whole entry, looked up): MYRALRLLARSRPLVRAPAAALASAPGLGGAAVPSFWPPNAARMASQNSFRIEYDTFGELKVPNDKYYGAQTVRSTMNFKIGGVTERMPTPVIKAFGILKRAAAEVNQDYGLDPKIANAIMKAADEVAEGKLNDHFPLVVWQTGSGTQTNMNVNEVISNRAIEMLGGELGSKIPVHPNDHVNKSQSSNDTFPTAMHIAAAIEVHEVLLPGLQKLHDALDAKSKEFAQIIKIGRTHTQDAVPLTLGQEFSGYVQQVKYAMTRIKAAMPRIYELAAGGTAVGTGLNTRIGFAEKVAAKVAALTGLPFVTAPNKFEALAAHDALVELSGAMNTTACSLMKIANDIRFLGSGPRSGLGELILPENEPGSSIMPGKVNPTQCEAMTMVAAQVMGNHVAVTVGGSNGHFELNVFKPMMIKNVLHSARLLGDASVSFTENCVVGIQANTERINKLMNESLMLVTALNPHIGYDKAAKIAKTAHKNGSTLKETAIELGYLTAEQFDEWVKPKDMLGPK
DRV1 agonist: agonists of human resolvin D1 receptor DRV1 (GPR32); O75388; CHO-K1 GPR32 beta-arrestin PathHunter luminescence, 90 min; zero percent set by DMSO-only wells; activation, % at 76.9 µM; 48,000 compounds, 2.5% hits;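 active means activation of at least 60% and not above a set upper limit, about 1 call in 100 departs from these limits; inconclusive means activation of 40% to 60%, or above that upper limit; inactive means activation under 40%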
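Readings come from a cell-based beta-arrestin complementation format: CHO-K1 GPR32 stable cells (2,500/well) treated 90 min with compounds, then beta-Gal substrate added for 1 h before chemiluminescence imaging.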
HTT-AS act: HTT-AS promoter activation; HEK293 HTT-AS promoter firefly luciferase reporter, 24 h; response scale: percent change from vehicle, -100% = no light; 48,000 compounds, 0.24% hits; Potency, µM (highest dose often 57.5 µM), most hits filed as activators; AID 1508624; further: nearly all actives have a fitted effect of over 55% in size
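Firefly luciferase readout (Dual-Glo, 10 min RT) after 24 h, 37 °C compound exposure (final up to 57.5 uM) of HEK293 reporter cells cultured 24 h beforehand; PTC124 at 50 uM final as control inhibitor; activity scaled vehicle 0%, zero RLU -100%.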
A number is an active result; . = inactive; ? = inconclusive; / = no result shown; ! = a repeat was not active; [ ] = dose if it differs, or a comment. A selection: hits, their analogues and other compounds. The true share with any hit is near 4.7%. Unless noted, the call rests on the fitted dose curve; in most records, active means well fitted curve in the direction sought with a large enough effect; inconclusive means small, poorly fitted or top-dose-only effect, or another doubt; inactive means no such curve, though single readings can be large; an effect the other way counts as inactive or inconclusive.

SMILES | GALC G270D up | NTMT1 inh | HTT promoter inh | FH mod | DRV1 agonist | HTT-AS act
COc1ccccc1NC(=O)CSc1nnc(N)s1 | . | . | . | . | . | .
O=C(/C=C\n1cnc(-c2cc(C(F)(F)F)cc(C(F)(F)F)c2)n1)NNc1ccccn1 | / | . | / | / | / | /
COc1cccc(CNCCSc2nnnn2C)c1OCc1ccccc1F | . | ? | . | . | . | .
O=c1[nH]sc2cc(Cl)ccc12 | . | 2.82µM | . | . | . | ?
COc1c(C)c(OCC=C(C)C)cc2c1CNC2=O | / | . | / | . | / | /
COC(=O)C1CCN(C(=O)c2ccc3c(c2)ncn3-c2cccc(C)c2)CC1 | / | . | / | / | / | /
CCN(CC)c1cc(C)c2cc(NC(=O)c3cccc(OC)c3OC)ccc2n1 | . | . | . | . | 95 | .
Cc1ccc(-n2c(-c3ccco3)nc3c(cnn3-c3ccc(C)cc3)c2=O)cc1 | . | . | . | . | . | .
COc1ccc(CNC(=O)c2cc(-c3cccc(Cl)c3)on2)cc1 | / | / | / | / | 66 | /
C#CCCCn1cc(-c2cccc3c2N[C@@H](C)CC(=O)N3)cn1 | / | . | / | . | / | /
Cc1cc(N[S+](=O)([O-])c2ccc(NC(=O)Cc3cccc(Cl)c3Cl)cc2)no1 | / | . | / | / | / | /
Cc1noc(C)c1-c1ccc2ncnc(NCc3ccc(C(F)(F)F)o3)c2c1 | / | . | / | / | / | /
Cn1c(=O)c2c(nc(NCCc3ccccc3)n2Cc2ccc(Cl)cc2)n(C)c1=O | . | . | ? | . | 73 | .
CC(=O)Nc1sc2c(c1-c1ccc(C(F)(F)F)cc1)CCNC2 | / | . | / | / | / | /
Cc1cnc(-c2ccccc2C(C)O)nc1NCC1CCN(c2cccnc2)CC1 (stereo not given) | / | . | / | / | / | /
N#Cc1cnc(NS(=O)(=O)c2ccc(NC(=O)Cc3ccc(Cl)c(Cl)c3)cc2)s1 | / | 79µM | / | / | / | /
O=C(CSc1nc(-c2ccc(F)cc2)nc2c1Cc1ccccc1O2)Nc1cccc(C(=O)O)c1 | . | 6.3µM | . | . | . | .
CCn1c(=O)c(-c2ccc(-c3cncc(C)n3)cc2Cl)cc2cnc(NCCC3CCN(C)CC3)nc21 | / | .[12.6 µM] | / | / | / | /
CC(=O)N1CCN(c2ccc(OC[C@H]3CO[C@](Cn4ccnc4)(c4ccc(Cl)cc4Cl)O3)cc2)CC1 | / | 22µM! | . | . | . | .
Cc1ccc(CNC(=O)c2cc3sccc3n2Cc2ccc(F)cc2)cc1 | . | . | . | . | . | .
COc1ccccc1-c1cc2nc(C)c(CCC(=O)NCCc3ccc(SC)cc3)c(C)n2n1 | . | . | 20µM | . | . | .
CN(C)c1ccc(CNc2nc(-c3ccccc3C(F)(F)F)nc3ccccc23)cc1 | / | . | / | / | / | /
O=C(COc1cccc(Cl)c1)N1CCC(c2nc3ccccc3s2)CC1 | . | . | . | ? | 72 | .
O=C(NCC(c1ccccc1)c1ccccc1)c1nn(-c2ccccc2F)nc1CO | . | ? | 4µM | . | . | .
Cc1ccc(C)c(N2CCN(C(=O)C3CCCN(S(=O)(=O)c4cccc5nsnc45)C3)CC2)c1 (stereo not given) | . | . | ? | . | 66.0 | .
SMILES | GALC G270D up | NTMT1 inh | HTT promoter inh | FH mod | DRV1 agonist | HTT-AS act
CN(c1ccccc1)S(=O)(=O)c1nnc(NC(=O)c2ccco2)s1 | . | . | . | . | 93 | .
CCOC(=O)c1cnc2c(ccc3ccccc32)c1Nc1ccccc1OC | . | . | ? | . | 85.0 | .[11.5 µM]
COc1ccccc1OCCCSc1nc(-c2ccc(C(C)(C)C)cc2)nc2cc(=O)[nH]n12 | / | / | / | / | 75 | /
C=C(C)C(=O)O[C@H]1C[C@@](C)(O)C2(O)CCC(C)(/C=C3/OC(=O)C(COC)=C31)O2 (stereo not given in full) | / | . | / | . | / | /
CC1(C(=O)O)CCCC2(C)C3CC4C5CC3(CCC12)CC45C (stereo not given) | / | . | / | ? | / | /
COc1cccc(-c2cn3ncsc3n2)c1 | . | ? | . | . | . | 2.5µM
COc1cc(CNC(=O)c2ccc3nc(CCc4ccccc4)oc3c2)cc(OC)c1OC | . | . | ? | . | . | .
[N-]=[N+]=Nc1ccc(C(=O)CSC[C@H](NC(=O)CC[C@H](N)C(=O)O)C(=O)NCC(=O)O)cc1 | / | / | / | 31.6µM | . | /
CC(=O)O[C@@H]1[C@H](O[C@@H]2O[C@H](CO)[C@@H](O)[C@H](O)[C@H]2O)[C@@H](O[C@@H]2O[C@@H](C)[C@H](O)[C@@H](O[C@@H]3O[C@H](CO)[C@@H](O)[C@H](O)[C@H]3O)[C@H]2O)[C@H](OC(=O)[C@]23CCC(C)(C)C[C@H]2C2=CCC4[C@@]5(C)C[C@H](O)[C@H](O[C@@H]6O[C@H](C(=O)O)[C@@H](O)[C@H](O)[C@H]6O)[C@@](C)(C(=O)O)C5CC[C@@]4(C)[C@]2(C)CC3)O[C@@H]1C (stereo not given in full) | / | .[6.45 µM] | / | .[13.5 µM] | / | /
O=C1CCc2cc(S(=O)(=O)Nc3ccc(F)c(Cl)c3)c(F)cc2N1 | / | ? | / | . | / | /
N[C@@H](CCC(=O)N[C@H](CSN=O)C(=O)NCC(=O)O)C(=O)O | / | / | / | . | . | /
COc1cccc(CN2CCc3nc(N4CCN(C)CC4)ncc3C2)c1 | . | . | . | . | . | .
CC1(C)Cc2c(sc(NC(=S)NC(=O)c3ccccc3)c2C(=O)O)CO1 | / | 79µM! | . | . | / | .
COc1cccc(Cn2cnc3c2c(=O)n(C)c(=O)n3C)c1 | . | . | 14µM | . | . | .
COc1ccc(-c2nc3c(c(SCC(=O)Nc4cccc(O)c4)n2)Cc2c(CO)cnc(C)c2O3)cc1 | . | 45µM | . | ? | . | .
Cc1occc(=O)c1O[C@@H]1O[C@H](CO)[C@@H](O)[C@H](O)[C@H]1O | / | . | / | . | / | /
Cc1noc(C)c1-c1ccc2ncnc(NCc3ccc(F)cc3)c2c1 | / | . | / | / | / | /
CC1(C)C[C@@H]2C[C@@](C)(CN2S(=O)(=O)c2ccc(C(=O)Nc3ccc(Cl)c(S(=O)(=O)N4CCOCC4)c3)cc2)C1 | / | . | / | / | / | /
Cc1nnc(C(C)C)n1C1CC2CCC(C1)N2CCC(NC(=O)C1CCC(F)(F)CC1)c1ccccc1 (stereo not given) | / | . | / | . | / | /
O=C(O)c1ccc(O)c2ncc(N3CCCN(CCc4cccc5ccccc45)CC3)cc12 | / | . | / | . | / | /
O=C(Nc1nccs1)C(c1cc(F)ccc1O)N1Cc2ccccc2C1=O (stereo not given) | / | . | / | / | / | /
COc1ccc(NC(=O)c2cccnc2C)cc1S(=O)(=O)Nc1ccc(Br)cc1 | / | . | / | / | / | /

Screens (PubChem BioAssay)
